Compound in this assay: Nc1ncnc2c1ncn2[C@@H]1O[C@H](COP(=O)(O)OP(=O)(O)OP(=O)(O)O)[C@@H](O)[C@H]1O [adenosine 5'-triphosphate]
The assay can be described thus: log2 fold change of tryptic peptide abundance, ligand vs vehicle (limited proteolysis) (log2 ratio); higher = more trypsin-susceptible (destabilized). The note with it: ligand concentration: 5 mM; sample: E. coli desalted lysate; replicate design: treated before aliquoting. As for the experimental part: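 HT-PELSA: desalted E. coli K-12 BW25113 lysate (with 12 mM MgCl2) incubated with 5 mM ATP (pH 7) or water for 30 min at 25 C, then a 4 min trypsin pulse at 22 C. Peptides were quantified by DIA-MS (4 replicates). Value is the peptide log2 fold change (treated/control); negative = stabilized. Scale: negative = ligand-stabilized region.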
Chain of UniProt P17169 (P17169 whole entry): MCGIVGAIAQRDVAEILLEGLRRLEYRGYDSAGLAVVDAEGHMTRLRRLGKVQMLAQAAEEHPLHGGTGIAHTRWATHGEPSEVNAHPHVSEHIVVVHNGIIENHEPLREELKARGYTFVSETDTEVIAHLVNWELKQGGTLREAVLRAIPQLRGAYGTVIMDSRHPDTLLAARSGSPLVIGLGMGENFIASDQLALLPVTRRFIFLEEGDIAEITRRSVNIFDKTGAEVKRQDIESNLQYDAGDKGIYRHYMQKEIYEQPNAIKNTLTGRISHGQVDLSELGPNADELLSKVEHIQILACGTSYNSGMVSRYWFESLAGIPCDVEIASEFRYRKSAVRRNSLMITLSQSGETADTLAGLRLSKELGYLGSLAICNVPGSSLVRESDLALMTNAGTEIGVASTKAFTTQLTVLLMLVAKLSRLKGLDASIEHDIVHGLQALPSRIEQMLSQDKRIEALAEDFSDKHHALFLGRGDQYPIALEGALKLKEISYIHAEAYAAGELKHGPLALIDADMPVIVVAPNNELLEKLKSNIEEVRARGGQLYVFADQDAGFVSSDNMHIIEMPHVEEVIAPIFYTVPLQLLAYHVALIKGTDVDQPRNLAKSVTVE
Chain of UniProt P26646 (P26646 whole entry): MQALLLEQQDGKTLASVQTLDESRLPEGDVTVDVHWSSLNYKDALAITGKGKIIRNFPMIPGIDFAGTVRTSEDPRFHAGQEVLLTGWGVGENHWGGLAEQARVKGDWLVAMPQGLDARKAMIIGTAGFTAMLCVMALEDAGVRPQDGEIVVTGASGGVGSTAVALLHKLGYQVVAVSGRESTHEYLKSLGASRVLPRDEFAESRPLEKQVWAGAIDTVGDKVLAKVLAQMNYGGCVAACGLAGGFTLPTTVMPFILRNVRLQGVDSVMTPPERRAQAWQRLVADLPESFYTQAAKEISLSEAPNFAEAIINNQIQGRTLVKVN
Chain of UniProt P0A9U6 (P0A9U6 whole entry): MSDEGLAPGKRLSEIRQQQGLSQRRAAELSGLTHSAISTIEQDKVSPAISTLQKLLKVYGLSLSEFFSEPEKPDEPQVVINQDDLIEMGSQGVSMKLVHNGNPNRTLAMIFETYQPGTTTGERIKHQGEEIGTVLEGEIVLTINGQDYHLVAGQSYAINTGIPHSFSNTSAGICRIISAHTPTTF
Chain of UniProt P21514 (P21514 whole entry): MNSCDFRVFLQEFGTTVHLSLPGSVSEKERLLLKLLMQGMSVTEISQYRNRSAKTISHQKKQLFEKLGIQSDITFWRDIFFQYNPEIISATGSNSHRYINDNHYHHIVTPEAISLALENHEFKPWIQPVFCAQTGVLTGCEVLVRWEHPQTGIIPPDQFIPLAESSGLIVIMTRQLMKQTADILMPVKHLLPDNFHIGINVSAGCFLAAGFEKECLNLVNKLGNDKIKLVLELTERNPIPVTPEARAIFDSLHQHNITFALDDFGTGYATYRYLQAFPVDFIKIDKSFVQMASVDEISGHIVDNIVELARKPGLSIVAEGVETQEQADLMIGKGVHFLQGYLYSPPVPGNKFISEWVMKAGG
Chain of UniProt P08373 (P08373 whole entry): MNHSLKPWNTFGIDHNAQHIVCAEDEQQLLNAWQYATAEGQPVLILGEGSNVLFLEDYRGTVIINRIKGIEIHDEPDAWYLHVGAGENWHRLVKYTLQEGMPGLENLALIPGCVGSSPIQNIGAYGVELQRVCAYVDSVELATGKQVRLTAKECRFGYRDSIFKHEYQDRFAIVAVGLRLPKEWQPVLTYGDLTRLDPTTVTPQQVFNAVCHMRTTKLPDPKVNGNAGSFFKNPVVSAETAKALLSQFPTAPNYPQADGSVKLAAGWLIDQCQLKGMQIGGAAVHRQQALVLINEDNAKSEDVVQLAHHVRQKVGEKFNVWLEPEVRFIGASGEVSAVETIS
Chain of UniProt P08400 (P08400 whole entry): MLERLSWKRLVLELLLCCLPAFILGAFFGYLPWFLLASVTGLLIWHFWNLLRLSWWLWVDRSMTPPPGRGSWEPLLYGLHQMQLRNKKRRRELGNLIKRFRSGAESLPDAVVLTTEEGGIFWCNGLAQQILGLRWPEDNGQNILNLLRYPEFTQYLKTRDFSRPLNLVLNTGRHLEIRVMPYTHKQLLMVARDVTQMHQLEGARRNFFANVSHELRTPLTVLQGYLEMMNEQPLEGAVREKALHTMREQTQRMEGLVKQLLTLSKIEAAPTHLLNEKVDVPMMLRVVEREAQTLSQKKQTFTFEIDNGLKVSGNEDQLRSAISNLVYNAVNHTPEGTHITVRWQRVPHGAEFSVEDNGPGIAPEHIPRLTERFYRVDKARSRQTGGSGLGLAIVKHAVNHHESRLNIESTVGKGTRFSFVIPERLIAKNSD
Chain of UniProt P77756 (P77756 whole entry): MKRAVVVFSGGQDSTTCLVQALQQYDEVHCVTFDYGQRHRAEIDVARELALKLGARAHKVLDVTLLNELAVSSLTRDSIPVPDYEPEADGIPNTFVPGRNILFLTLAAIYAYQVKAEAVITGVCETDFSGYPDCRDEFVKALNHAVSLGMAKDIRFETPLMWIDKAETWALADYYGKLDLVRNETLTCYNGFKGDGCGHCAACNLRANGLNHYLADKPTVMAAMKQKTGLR
Chain of UniProt P39452 (P39452 whole entry): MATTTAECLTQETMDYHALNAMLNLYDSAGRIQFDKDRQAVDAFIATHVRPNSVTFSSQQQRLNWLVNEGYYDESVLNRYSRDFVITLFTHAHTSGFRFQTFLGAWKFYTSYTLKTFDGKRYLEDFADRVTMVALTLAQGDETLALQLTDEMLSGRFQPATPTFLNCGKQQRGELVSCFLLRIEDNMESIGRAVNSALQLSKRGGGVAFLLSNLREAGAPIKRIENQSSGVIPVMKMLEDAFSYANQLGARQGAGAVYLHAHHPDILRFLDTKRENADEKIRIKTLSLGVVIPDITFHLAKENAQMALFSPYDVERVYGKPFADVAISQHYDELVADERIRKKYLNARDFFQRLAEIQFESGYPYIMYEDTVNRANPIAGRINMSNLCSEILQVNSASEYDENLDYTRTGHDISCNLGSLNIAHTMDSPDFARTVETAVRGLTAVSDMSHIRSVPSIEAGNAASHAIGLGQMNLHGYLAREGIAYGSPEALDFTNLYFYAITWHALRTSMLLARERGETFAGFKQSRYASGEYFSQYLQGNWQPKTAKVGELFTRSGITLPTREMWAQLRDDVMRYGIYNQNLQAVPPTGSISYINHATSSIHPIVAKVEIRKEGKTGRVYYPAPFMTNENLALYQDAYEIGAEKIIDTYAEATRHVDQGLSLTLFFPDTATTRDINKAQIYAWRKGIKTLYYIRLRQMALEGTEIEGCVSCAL
Chain of UniProt P39400 (P39400 whole entry): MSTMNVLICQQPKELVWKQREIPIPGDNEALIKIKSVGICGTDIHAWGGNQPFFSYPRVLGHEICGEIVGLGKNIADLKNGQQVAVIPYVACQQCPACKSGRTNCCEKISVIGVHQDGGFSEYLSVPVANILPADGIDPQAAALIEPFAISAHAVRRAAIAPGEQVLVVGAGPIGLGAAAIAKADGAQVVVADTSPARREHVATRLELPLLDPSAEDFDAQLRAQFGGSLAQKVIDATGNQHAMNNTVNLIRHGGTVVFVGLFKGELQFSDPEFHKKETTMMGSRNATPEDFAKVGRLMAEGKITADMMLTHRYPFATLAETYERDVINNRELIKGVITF
Chain of UniProt P09323 (P09323 whole entry): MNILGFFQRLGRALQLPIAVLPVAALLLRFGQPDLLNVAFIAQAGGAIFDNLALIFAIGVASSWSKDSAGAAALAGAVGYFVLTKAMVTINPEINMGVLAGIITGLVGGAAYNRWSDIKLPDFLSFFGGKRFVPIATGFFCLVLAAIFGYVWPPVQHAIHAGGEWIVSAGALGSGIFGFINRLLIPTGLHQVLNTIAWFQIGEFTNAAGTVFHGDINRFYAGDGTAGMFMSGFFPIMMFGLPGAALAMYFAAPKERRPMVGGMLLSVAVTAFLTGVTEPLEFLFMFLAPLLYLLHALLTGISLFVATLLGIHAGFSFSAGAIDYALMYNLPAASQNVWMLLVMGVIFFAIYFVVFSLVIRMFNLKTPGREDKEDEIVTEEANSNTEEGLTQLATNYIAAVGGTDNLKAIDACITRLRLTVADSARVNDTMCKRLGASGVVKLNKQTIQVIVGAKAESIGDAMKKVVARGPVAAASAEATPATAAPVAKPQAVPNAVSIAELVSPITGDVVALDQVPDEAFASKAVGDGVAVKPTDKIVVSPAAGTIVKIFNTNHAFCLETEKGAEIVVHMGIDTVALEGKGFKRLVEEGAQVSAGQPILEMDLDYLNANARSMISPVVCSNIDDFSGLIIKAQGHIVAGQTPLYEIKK
Chain of UniProt P24200 (P24200 whole entry): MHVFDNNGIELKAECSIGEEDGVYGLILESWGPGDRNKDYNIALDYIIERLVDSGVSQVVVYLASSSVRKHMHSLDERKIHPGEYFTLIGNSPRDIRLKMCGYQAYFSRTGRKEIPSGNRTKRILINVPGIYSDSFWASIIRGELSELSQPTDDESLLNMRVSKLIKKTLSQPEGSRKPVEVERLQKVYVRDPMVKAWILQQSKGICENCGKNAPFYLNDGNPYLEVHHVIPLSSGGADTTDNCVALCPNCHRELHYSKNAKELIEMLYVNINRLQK
Chain of UniProt P78061 (P78061 whole entry): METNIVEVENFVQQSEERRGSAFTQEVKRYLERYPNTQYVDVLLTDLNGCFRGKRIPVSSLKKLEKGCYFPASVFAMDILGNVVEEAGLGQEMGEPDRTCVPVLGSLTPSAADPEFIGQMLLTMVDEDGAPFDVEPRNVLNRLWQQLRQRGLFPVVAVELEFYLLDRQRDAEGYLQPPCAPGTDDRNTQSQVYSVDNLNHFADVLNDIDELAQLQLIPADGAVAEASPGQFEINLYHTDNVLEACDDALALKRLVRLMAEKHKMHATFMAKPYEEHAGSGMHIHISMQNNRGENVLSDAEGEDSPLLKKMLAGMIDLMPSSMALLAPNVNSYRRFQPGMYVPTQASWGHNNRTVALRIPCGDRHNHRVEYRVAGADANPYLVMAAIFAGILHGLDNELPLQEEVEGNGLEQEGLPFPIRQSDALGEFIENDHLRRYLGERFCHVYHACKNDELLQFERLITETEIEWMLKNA
“UniProt P77272 (peptide sequence: LRLGVHDSSLVDPNIK, peptide start residue: 33)”: the log2 fold change turned out to be 0.714.
As to “UniProt P39400 (peptide sequence: VLGHEICGEIVGLGK, peptide start residue: 59)”, the log2 fold change is -1.26.
Regarding “UniProt P78067 (peptide sequence: WGHAGSDSTHMEDFHNPDGTMR, peptide start residue: 340)”, the log2 fold change is -0.858.
For the target “UniProt P39452 (peptide sequence: IIDTYAEATR, peptide start residue: 646)”, the log2 fold change is -1.19.
Next, “UniProt P37689 (peptide sequence: LVAAIKSGK, peptide start residue: 383)”: -2.15.
Next, “UniProt P37685 (peptide sequence: MMLEHYQQTK, peptide start residue: 489)”: -0.646; “UniProt P23857 (peptide sequence: ERIATAVPDKNDTVK, peptide start residue: 50)”: 0.323; “UniProt P0A9L3 (peptide sequence: VINQGEGAIPARTDR, peptide start residue: 108)”: 0.513.
For the target “UniProt P05055 (peptide sequence: GDISEFAPR, peptide start residue: 546)”, the log2 fold change is -0.643.
With “UniProt P77775 (peptide sequence: TGVVLAPDGGILGK, peptide start residue: 163)” the figure was -0.725; with “UniProt P04968 (peptide sequence: EALLAVTIPEEK, peptide start residue: 338)”, 0.397.
Next, “UniProt P08373 (peptide sequence: VNGNAGSFFKNPVVSAETAK, peptide start residue: 223)”: 0.267.
For the target “UniProt P31060 (peptide sequence: ALAGELPLLKGER, peptide start residue: 48)”, the log2 fold change is -1.32.
For the target “UniProt P09323 (peptide sequence: AIDACITR, peptide start residue: 408)”, the log2 fold change came out at 0.593.
As to “UniProt P77215 (peptide sequence: AWFTGGATAEK, peptide start residue: 11)”, the log2 fold change is -0.425.
In the case of “UniProt P77756 (peptide sequence: HRAEIDVAR, peptide start residue: 39)”, the log2 fold change was -2.3.
With “UniProt P00452 (peptide sequence: FYDAVSTFK, peptide start residue: 196)” the figure was -3.51.
With “UniProt P08400 (peptide sequence: FSFVIPER, peptide start residue: 417)” the figure was 2.08; with “UniProt P00579 (peptide sequence: EPTPEELAER, peptide start residue: 477)”, 0.829; with “UniProt P21514 (peptide sequence: NPIPVTPEAR, peptide start residue: 237)”, -2.06.
Regarding “UniProt P77202 (peptide sequence: TLNIIMGNK, peptide start residue: 240)”, the log2 fold change was found to be 0.511.
Take “UniProt P26646 (peptide sequence: ESTHEYLK, peptide start residue: 181)”: the log2 fold change was 0.217.
“UniProt P24200 (peptide sequence: TLSQPEGSR, peptide start residue: 169)”: the log2 fold change is -0.499.
On to “UniProt P27249 (peptide sequence: VEDLFIIATADRR, peptide start residue: 854)”, for which the log2 fold change came to 0.328.
With “UniProt P0A9U6 (peptide sequence: VSPAISTLQK, peptide start residue: 45)” the figure was 0.654; with “UniProt P03841 (peptide sequence: STFISSVKGKG, peptide start residue: 296)”, 0.922; with “UniProt P17169 (peptide sequence: LKSNIEEVR, peptide start residue: 530)”, -0.459.
Regarding “UniProt P37671 (peptide sequence: SYWESHQHEIQPLTR, peptide start residue: 174)”, the log2 fold change is -0.718.
With “UniProt P05804 (peptide sequence: DKNHPSVVMWSIANEPDTRPQGAR, peptide start residue: 399)” the figure was -0.737; with “UniProt P03007 (peptide sequence: VTDSLAVAR, peptide start residue: 127)”, 0.313; with “UniProt P31665 (peptide sequence: QEVSQEFAQR, peptide start residue: 262)”, -0.678.
Consider “UniProt P77433 (peptide sequence: GEFLNNVAQALGRPLR, peptide start residue: 5)”, for which the log2 fold change came out at 0.243.
Regarding “UniProt P09980 (peptide sequence: AANILIANNPHVFEKR, peptide start residue: 286)”, the log2 fold change was -3.41.
With “UniProt P78061 (peptide sequence: FCHVYHACK, peptide start residue: 441)” the figure was -1.83; with “UniProt P37647 (peptide sequence: LTGGSAEDAAK, peptide start residue: 275)”, -1.34.
With “UniProt P32157 (peptide sequence: YPVDVYTGK, peptide start residue: 3)” the figure was -0.765.
For “UniProt P24173 (peptide sequence: IKLPWGAPHEEER, peptide start residue: 213)”, the log2 fold change was -0.445.
Next, “UniProt P37903 (peptide sequence: VHVHVEEGSPKDR, peptide start residue: 86)”: -1.8; “UniProt P75828 (peptide sequence: YLDIINR, peptide start residue: 246)”: -2.12.
Consider “UniProt P31554 (peptide sequence: GNIMWENEFR, peptide start residue: 268)”, for which the log2 fold change is -0.46.

(Values after the supplement of paper PMC12819154, “High-throughput peptide-centric local stability assay extends protein–ligand identification to membrane proteins, tissues and bacteria” (Nature Structural & Molecular Biology, 2025).)
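Further: lysate desalted by size exclusion to strip endogenous ATP, peptide intensities built from DIA-NN precursor signals, and peptides missing any value discarded before comparison.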
